Compound activity from PubChem.
Most compounds without a hit are left out; they make up all but 3.1% or so of the library.
PP1 counter = counter-screen for PP5 inhibitors: inhibitors of human PP1-alpha; P62136; hit rate 0.9% among 320,000; purified PP1alpha, OMFP fluorescence; inhibition, % at 6.7 µM;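 active = inhibition above the mean inhibition of all tested compounds plus 3 SD, computed separately for each screening campaign, cut at about 15% in these data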
Target sequence (P62136 whole entry, looked up): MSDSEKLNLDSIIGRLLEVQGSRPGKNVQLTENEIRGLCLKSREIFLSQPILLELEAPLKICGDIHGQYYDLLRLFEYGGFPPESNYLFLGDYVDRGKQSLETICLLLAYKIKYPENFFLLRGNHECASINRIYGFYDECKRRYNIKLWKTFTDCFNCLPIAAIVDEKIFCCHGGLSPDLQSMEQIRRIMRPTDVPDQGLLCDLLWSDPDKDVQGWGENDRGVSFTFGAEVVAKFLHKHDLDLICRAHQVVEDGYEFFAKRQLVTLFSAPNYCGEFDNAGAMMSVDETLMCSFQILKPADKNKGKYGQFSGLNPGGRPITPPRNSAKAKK
SKKanGAS inh = blocks kanamycin growth of S. pyogenes SKKanGAS strain | BacTiter-Glo, 6 h | hit rate 1.3% among 300,000 | inhibition, % at 7.5 µM;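 active = mean replicate score, as percent of positive control median, at least 50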;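 note: strain carries kanamycin resistance gene driven by streptokinase promoter and grows in 40 µg/ml kanamycin; loss of luminescence reflects streptokinase promoter inhibition or plain growth inhibition; 0% = median of DMSO wells and 100% = positive control at its reference dose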
PP5 primary = PP5 (human) phosphatase inhibition; P53041; inhibition, % at 6.7 µM; AID 1987; hit rate 0.18% among 320,000; purified PP5c, OMFP substrate fluorescence;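 active = inhibition above the campaign's mean inhibition across all tested compounds plus 3 SD, cut at about 9.5% in these data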;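 note: 0% = DMSO only and 100% = 100 µM cantharidin control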
Beta cell apopt = beta cell apoptosis inhibition. INS-1E cytokine-induced death, ATP luminescence, 48 h; percent of positive-control rescue, neutral wells zero. protection from apoptosis, % (concentration not given with the values). hit rate 0.8% among 300,000. AID 435005;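 active = Every replicate reaches about 75%, or at least half do and their mean reaches it too, limit read from the data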;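 note: 0% = cytokine-treated negative control wells and 100% = positive control rescue; higher means more ATP so stronger rescue from cytokine killing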
CSC inhib = blocks cancer stem cells | cancer stem cell-like cells viability, luminescence | inhibition, % at 7.5 µM | AID 2717 | hit rate 1.1% among 300,000; in the data active = inhibition above about 75%; tested in HMLE shEcad cells
PP1 inh confirm = confirmation of human PP1 phosphatase inhibitors | hit rate 52% among 1,900 | shares compounds with PP1 counter | purified PP1alpha, OMFP substrate fluorescence | inhibition, % at 6.7 µM;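 active = mean PP1 inhibition above a set limit taken from the earlier primary screen, cut at about 15% in these data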
PP5 inh counter = PP5 phosphatase inhibition, counter-screen for PP1 inhibitors. purified PP5c, OMFP fluorescence. hit rate 4% among 1,900. shares compounds with PP1 counter. inhibition, % at 6.7 µM. AID 2360;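 active = mean PP5 inhibition over triplicate wells above about 9.5% taken from the earlier PP1 screen, limit read from the data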
* marks the source's active call; other numbers are inactive results.

Results for Cc1cccc(C)c1NCc1nnc(SCC(=O)Nc2nc(-c3ccccc3)cs2)n1-c1ccccc1 ?
PP1 counter: -1; SKKanGAS inh: 0; PP5 primary: -1; Beta cell apopt: 3; CSC inhib: 9

What do the screens show for `COc1cnc(-c2ccccn2)nc1Sc1ccc(F)cc1`?
PP1 counter: 43*; SKKanGAS inh: 56*; PP5 primary: 7; Beta cell apopt: 42; CSC inhib: 1; PP1 inh confirm: 51*; PP5 inh counter: 0

How did Cc1nnsc1NC(=O)OCc1ccccc1Cl do in these assays?
PP1 counter: -3; SKKanGAS inh: 10; PP5 primary: 5; Beta cell apopt: 5; CSC inhib: 8

Results for C#CCOCCOCCOCCNc1nc(N2CCN(C(=O)[C@H]([C@@H](C)CC)n3cc([C@@H](N)Cc4ccc(O)cc4)nn3)CC2)nc(N2CCN(C(=O)[C@H](Cc3cc4ccccc4[nH]3)n3cc([C@@H](N)CC(C)C)nn3)CC2)n1 ?
PP1 counter: 28*; PP5 primary: 0; Beta cell apopt: -2; CSC inhib: 6; PP1 inh confirm: -13; PP5 inh counter: -4

What do the screens show for `CN1C(=O)/C(=C/c2cccc(Cl)c2)Sc2ccc(C(=O)N3CCCC3)cc21`?
PP1 counter: -3; SKKanGAS inh: -1; PP5 primary: 2; Beta cell apopt: 6; CSC inhib: -10

Results for CCOc1ccccc1/C=N/NC(=O)CNC(=O)c1cccs1 ?
PP1 counter: -1; SKKanGAS inh: -5; PP5 primary: 0; Beta cell apopt: -4; CSC inhib: 0

Results for CCN(CC(=O)Nc1c(F)cccc1F)C(=O)/C=C/c1ccc2ccccc2n1 ?
PP1 counter: 22*; SKKanGAS inh: 2; PP5 primary: -2; CSC inhib: -10; PP1 inh confirm: 4; PP5 inh counter: -4

Results for CCN(CC)CCN1C(=O)/C(=C\c2ccc(Cl)c([N+](=O)[O-])c2)SC1=Nc1ccc(OC)cc1 ?
PP1 counter: 19*; SKKanGAS inh: 13; PP5 primary: 3; Beta cell apopt: -1; CSC inhib: inconclusive; PP1 inh confirm: -6; PP5 inh counter: 2

How did CCc1ccc(N=Nc2ccc(O)c3[nH]cnc23)cc1 do in these assays?
PP1 counter: 21*; PP5 primary: 0; Beta cell apopt: 4; CSC inhib: 82*; PP1 inh confirm: 10; PP5 inh counter: -1

Results for CCn1cc(C(=O)O)c(=O)c2cc(F)c(N3CCN(C(=O)Nc4ccccc4)CC3)cc21 ?
PP1 counter: 18*; SKKanGAS inh: 35; PP5 primary: 1; CSC inhib: -11; PP1 inh confirm: 12; PP5 inh counter: -2

How did NC(=O)c1oc2ccccc2c1NC(=O)c1nc2ccccc2s1 do in these assays?
PP1 counter: 25*; SKKanGAS inh: -6; PP5 primary: -3; Beta cell apopt: -4; CSC inhib: 7; PP1 inh confirm: 16*; PP5 inh counter: -6

Results for O=C(C1=C[C@@H]2[C@H]3C(=O)N(c4ccccc4Cl)C(=O)[C@H]3[C@@H](C(=O)c3ccc(Cl)cc3)N2C=C1)c1ccccc1 ?
PP1 counter: 23*; SKKanGAS inh: 4; PP5 primary: 3; Beta cell apopt: 2; CSC inhib: 27; PP1 inh confirm: 18*; PP5 inh counter: 4

Results for Cc1cccc2c1N(CCOc1ccccc1Cl)C(=O)C2=O ?
PP1 counter: 18*; SKKanGAS inh: 13; PP5 primary: 6; Beta cell apopt: 6; CSC inhib: 32; PP1 inh confirm: 6; PP5 inh counter: -2

Results for Nc1nc(-c2ccccc2)nn1S(=O)(=O)c1ccccc1 ?
PP1 counter: -6; SKKanGAS inh: -3; PP5 primary: -3; Beta cell apopt: 5; CSC inhib: 53

How did O=C(N/N=C/c1ccc(-c2ccc(S(=O)(=O)Nc3ncccn3)cc2)o1)c1cc2ccccc2cc1O do in these assays?
PP1 counter: 21*; SKKanGAS inh: 9; PP5 primary: 3; Beta cell apopt: 0; CSC inhib: -5; PP1 inh confirm: 16*; PP5 inh counter: -1
